Measurements reported in PubChem BioAssay (NCI).
About 79,000 compounds went through this panel and 15% of them were active in at least one assay; those are over-represented in the sample as a whole. No stated cut-off is given here; in the data, active means growth inhibition above about 70%; inactive means the rest.

Legend:
[1] = NCI Yeast Anticancer Drug Screen. Data for the rad50 strain (AID 155);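 further: 0% = growth of vehicle-only cultures of the same strain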; conditions: S. cerevisiae rad50 strain growth inhibition; at 50.0 µM; active compounds read high
Outline: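 Readout: growth inhibition relative to vehicle-treated cultures. Compound exposure was carried out in a genetically defined yeast strain deficient in DNA damage repair.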

[2] = NCI Yeast Anticancer Drug Screen. Data for the mec2-1 strain (AID 157); conditions: S. cerevisiae mec2-1 strain, at 50.0 µM, active compounds read high
Outline: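 Test agents were screened against the mec2-1 yeast strain, with defined DNA repair or cell cycle alteration. Growth was scored as inhibition against vehicle-only controls.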

[3] = NCI Yeast Anticancer Drug Screen. Data for the sgs1 mgt1 strain (AID 161);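 further: 0% = growth of cultures given vehicle only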; conditions: S. cerevisiae sgs1 mgt1 strain, at 50.0 µM, active compounds read high
Outline: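 Test agents were incubated with a DNA-repair-mutant yeast strain. Growth was then read and compared against vehicle-treated controls.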

[4] = NCI Yeast Anticancer Drug Screen. Data for the cln2 rad14 strain (AID 165);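 further: 0% = growth equal to vehicle treated cultures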; conditions: S. cerevisiae cln2 rad14 strain, at 50.0 µM, active compounds read high
Outline: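 Growth of compound-exposed yeast (cln2 rad14 genotype) measured and expressed as inhibition relative to vehicle.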

[5] = NCI Yeast Anticancer Drug Screen. Data for the bub3 strain (AID 167); conditions: S. cerevisiae bub3 mutant strain, at 50.0 µM, active compounds read high
Outline: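 Readout: yeast growth inhibition, expressed relative to vehicle-only wells. The test organism is a mutant strain from a panel with lesions in DNA repair or checkpoint genes.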

[6] = NCI Yeast Anticancer Drug Screen. Data for the mlh1 rad18 strain (AID 175); conditions: S. cerevisiae mlh1 rad18 strain growth inhibition; at 50.0 µM; active compounds read high
Outline: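 In this whole-cell yeast screen, a strain with altered DNA damage repair is challenged with compound, and its growth is measured against matched vehicle-treated controls.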

Measured: growth inhibition

C=CCOc1ccc(S(=O)(=O)c2ccc(OCC=C)cc2)cc1
inactive: [1] 3.55% | [2] -7.9% | [3] -2.55% | [4] -27.7% | [5] 8.2% | [6] -4.35%

CCCCCC/C(C=O)=C\c1ccccc1
inactive: [1] 31.8% | [2] 17.6% | [3] 26.6% | [4] 16.4% | [5] -4.6% | [6] 20.4%

COc1cccc(CN(CCc2cccc(OC)c2OC)C(=O)CN2CCOCC2)c1O
inactive: [1] -3.8% | [2] 9.35% | [3] -0.05% | [4] 8.8% | [5] 4.9% | [6] -23.1%

C=C1CC(C)(C)CN(Cc2ccc([N+](=O)[O-])cc2)C(C(=O)OC)=C1C(=O)OC
inactive: [1] 20.4% | [2] -2.55% | [3] 24.4% | [4] 16.8% | [5] -13.8% | [6] 13.2%

Nc1cc(N)cc([N+](=O)[O-])c1
inactive: [1] -9.75% | [2] -16.4% | [3] -8% | [4] -13.7% | [5] 8.8% | [6] 15.2%

C[N+](C)(C)c1ncncn1
inactive: [1] 2.05% | [2] 1.5% | [3] -10.8% | [4] -21% | [5] -25.3% | [6] -0.1%

NC1=NC(=S)CS1
inactive: [1] 0.95% | [2] -3.85% | [3] -12.3% | [4] -42.1% | [5] 16.7% | [6] 9.35%

COC(=O)c1nnn(-c2ccc(Cl)cc2Cl)c1N
inactive: [1] -6.35% | [2] -18% | [3] -14.6% | [4] 6.3% | [5] -19.3% | [6] 14%

O=S(=O)(O)C(CO)c1ccccc1 (stereo not given) (tested in a mixture with another compound)
inactive: [1] 5.75% | [2] 1.5% | [3] -12.9% | [4] -31.2% | [5] -28.7% | [6] 0.9%

O=C1NC(N2CCCCC2)=N/C1=C\c1cccs1
inactive: [1] 2.5% | [2] 2.2% | [3] -12.9% | [4] 7.05% | [5] -11.8% | [6] -29.4%

COc1cc(Br)c(C=Nc2cccc3ccc(OS(=O)(=O)c4ccc([N+](=O)[O-])cc4)cc23)cc1OC
inactive: [1] 7.6% | [2] -16.6% | [3] 0.65% | [4] 4.3% | [5] 5.5% | [6] 15.6%

S=C([S-])[P+](C1CCCCC1)(C1CCCCC1)C1CCCCC1
inactive: [1] -30.9% | [2] -39.1% | [3] -28.2% | [4] -29.2% | [5] -39.1% | [6] -39.2%

O=C(NC(=O)c1ccc([N+](=O)[O-])cc1)Nc1ccccc1
inactive: [1] 10.3% | [2] -4.35% | [3] -1.4% | [4] -25.4% | [5] -14.8% | [6] 5%

O=C(/C=C/c1ccccc1)SCc1ccccc1
inactive: [1] -2.9% | [2] 14% | [3] 11.2% | [4] -2.1% | [5] -4.75% | [6] 2.35%

CC(C)=C/C(C)=N/NC(N)=O
inactive: [1] 7.9% | [2] -4.55% | [3] -24.3% | [4] -19.1% | [5] -19.8% | [6] -32.2%

CCCCCCCC/C=C\CCCCCCCC(=O)OCC1CCCO1 (stereo not given)
inactive: [1] -6.8% | [2] 4.7% | [3] -26.6% | [4] 69.2% | [5] 33.6% | [6] 4.45%

Cc1ccc(N=Nc2c(N)nc(N)[nH]c2=O)c(C)c1
inactive: [1] 14.9% | [2] -4.8% | [3] -11.9% | [4] 9.6% | [5] 15.7% | [6] 19.8%

ClCCOC(CCl)OCCCl
inactive: [1] 24.1% | [2] 6.9% | [3] 22.1% | [4] 20.4% | [5] 6.5% | [6] 14.5%

COc1ccc2ccc3c(CCN(C)C#N)cc4c(c3c2c1OC(C)=O)OCO4
inactive: [1] 11.7% | [2] -2.15% | [3] -8.9% | [4] 6.6% | [5] -0.95% | [6] 0.15%

CC(=O)c1ccc(C2CCC[C@H]2c2ccc(C(C)=O)cc2)cc1 (stereo not given in full)
inactive: [1] 4.15% | [2] -1.55% | [3] 1.75% | [4] -40.2% | [5] 9.3% | [6] -16.4%

NNC1=Nc2ccc(Cl)cc2C(=S)N2CSCC12 (stereo not given)
inactive: [1] -1.05% | [2] -3.1% | [3] -11.7% | [4] -11.8% | [5] -8.95% | [6] 9.25%

COc1ccccc1NC(=S)N/N=C(/c1ccccc1)c1ccccn1
inactive: [1] -50.9% | [2] 22.6% | [3] 17.4% | [4] 15.1% | [5] 20.2% | [6] 10.6%

CCCCCCCCCCCCCCCC1CCCC2CCCCC12 (stereo not given)
inactive: [1] -9.05% | [2] 9.25% | [3] 9.5% | [4] -5.85% | [5] 12.6% | [6] -26.4%

O=S(=O)([O-])[O-].O=c1[nH]cnc2nc[n-]c12.[OH3+].[OH3+].[Zn+2]
inactive: [1] -26.8% | [2] -29.2% | [3] -20.6% | [4] -7.9% | [5] -30.9% | [6] -36.2%

CC1=C/C(=N/NS(=O)(=O)c2ccc(C)cc2)CC(C)(C)C1
inactive: [1] 27.6% | [2] -3.25% | [3] 11.8% | [4] -22.3% | [5] 4.1% | [6] 13.2%

C=CCn1c(=S)sc2c(C(=O)OCC)c3c(C)cc(C)cn3c2c1=O
inactive: [1] -18.1% | [2] -56.5% | [3] -60% | [4] -5% | [5] -34.7% | [6] -37.9%

O=C(NNc1ccccc1OCc1ccccc1)C(F)(F)F
inactive: [1] -0.25% | [2] -20.3% | [3] 0.35% | [4] 39.8% | [5] 27% | [6] 11.2%

Cc1cn(C2CC(C)N(CCO)O2)c(=O)[nH]c1=O (stereo not given)
inactive: [1] -8.1% | [2] -1.35% | [3] -16.8% | [4] -11.6% | [5] -14.9% | [6] -74.2%

COC(=O)c1c(C)c(C)cc(C)c1C
inactive: [1] -0.9% | [2] -13.2% | [3] -4.1% | [4] 11.7% | [5] -7.1% | [6] -9.5%

[CH2+][B-]1(C)n2cc(Br)c[n+]2[B-](C)(C)[n+]2cc(Br)cn21
inactive: [1] 16.2% | [2] 16.8% | [3] 8.05% | [4] 9.8% | [5] 7.1% | [6] 22.6%

N#CCc1ccccc1S(=O)(=O)O
inactive: [1] 13.3% | [2] -0.75% | [3] -3.45% | [4] -9.75% | [5] 5.05% | [6] 0.25%

CN(C)CCN1C(=O)CC[C@@]2(C)C1=CC[C@@H]1[C@@H]2CC[C@@]2(C)[C@H]1CC[C@]2(C)O
inactive: [1] -21.7% | [2] -12.8% | [3] -18.6% | [4] -11.1% | [5] -0.1% | [6] -9.15%

COc1cc(CNc2nc3ccccc3nc2C(=O)O)cc(OC)c1OC
inactive: [1] 10.3% | [2] 3.05% | [3] -8.75% | [4] 5.1% | [5] -2.15% | [6] -0.4%

CC(C)(C)NC1=C([N+](=O)[O-])CCCC1
inactive: [1] 4.25% | [2] 6% | [3] -1.05% | [4] -19.6% | [5] 11.9% | [6] 4.5%

O=c1cc(-c2ccccc2Cl)[nH]c2cc3c(cc12)OCO3
inactive: [1] 14.1% | [2] -26.3% | [3] 21.9% | [4] -6.95% | [5] 12.6% | [6] -39.8%

Cn1cnc2nc(N)[nH]c(=O)c21
inactive: [1] 37.2% | [2] 6.45% | [3] 2.5% | [4] -14.4% | [5] -0.95% | [6] 13.7%

S=c1[nH][nH]c(=S)c2[nH]cnc12
inactive: [1] 1.6% | [2] -3.1% | [3] -5.55% | [4] -18.4% | [5] 2.2% | [6] -0.4%

COc1ccc(S(=O)(=O)N/N=C/c2cccc([N+](=O)[O-])c2O)cc1
inactive: [1] 9.3% | [2] -3.7% | [3] 19.7% | [4] 2% | [5] 12% | [6] 32.6%

COc1ccccc1C(O)(c1ccccc1OC)C1(O)CCN(C)CC1
inactive: [1] -10.8% | [2] -10.9% | [3] -4.8% | [4] -4.45% | [5] -5.3% | [6] -10.4%

CCCC1(C)OCC(CCl)O1 (stereo not given)
inactive: [1] -41.6% | [2] -28.4% | [3] -14.6% | [4] -13.2% | [5] -18.3% | [6] 0.15%
